The values that follow come from PubChem BioAssay (NCI).

Each structure is given as a SMILES string. The panel holds about 83,000 compounds, 20% with a hit somewhere; the sample as a whole holds those more often.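 Activity criterion: percent growth below 10, measured after cells in 96-well plates were exposed to a single compound concentration for 48 hours.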 Unmarked numbers belong to inactive results. The source made the active and inactive calls.

Holding throughout (test): NCI-60 one-dose screen, 48 h (100 = growth as untreated, 0 = no growth, -100 = all killed)
Experiment [1] concerns NCI-H23 lung. The settings on record: 10 µM unless noted.
For experiment [2], the system named is NCI-H226 lung. The settings on record: 10 µM unless noted.
The subject of experiment [3] is NCI-H322M lung. The settings on record: 10 µM unless noted.
In experiment [4] the test system is HOP-62 NSCLC. The settings on record: 10 µM unless noted.
Experiment [5] concerns NCI-H460 lung. To be noted: 10 µM unless noted.
Experiment [6] concerns HOP-92 NSCLC. The settings on record: 10 µM unless noted.
In experiment [7] the test system is NCI-H522 lung. To be noted: 10 µM unless noted.
For experiment [8], the system named is A549/ATCC NSCLC. The settings on record: 10 µM unless noted.
The test system of experiment [9] is 786-0 renal. To be noted: 10 µM unless noted.
Experiment [10] has as its system COLO 205 colon. The settings on record: 10 µM unless noted.
The test system of experiment [11] is DU-145 prostate. The settings on record: 10 µM unless noted.
Experiment [12] concerns K-562 leukemia. The settings on record: 10 µM unless noted.
Experiment [13] deals with MALME-3M melanoma. To be noted: 10 µM unless noted.
The subject of experiment [14] is MDA-MB-231 breast. To be noted: 10 µM unless noted.
Experiment [15] concerns RXF 393 renal. The settings on record: 10 µM unless noted.
Experiment [16] deals with SF-268 CNS. To be noted: 10 µM unless noted.
The subject of experiment [17] is SF-295 CNS. The settings on record: 10 µM unless noted.
Experiment [18] concerns SF-539 CNS. The settings on record: 10 µM unless noted.
The subject of experiment [19] is UACC-257 melanoma. To be noted: 10 µM.
Experiment [20] deals with M14 melanoma. To be noted: 10 µM unless noted.

Regarding `CCCCSc1nnc(-c2ccc(-c3ccc(Cl)cc3)nc2C)o1`, the growth in experiment [1] is 95%; in [2], 95.9%; in experiment [3] it was 103%; in experiment [4], 108%; in [5], 101%; in experiment [6], 93.4%. Further, the growth is 98% in experiment [7]; 102% in [8]; 96.9% in experiment [9]; 101% in experiment [10]; 98.2% in experiment [11]; 90.1% in experiment [12]. Further, the growth is 102% in experiment [13]; 104% in experiment [14]; 110% in experiment [15]; 103% in [16]; 96.8% in [17]; 98.1% in experiment [18]. Besides, the growth in [19] is 106%; in experiment [20], 104%.
As to `C[C@H]1[C@H](C)CC[C@]2(COC(=O)c3cccnc3)CC[C@]3(C)C(=CC[C@@H]4[C@@]5(C)CCCNC(C)(C)[C@@H]5CC[C@]43C)[C@H]12`, the growth in experiment [1] was 70%; in experiment [2], 78.1%; in experiment [3] it was 88.3%; in [4], 99.8%; in experiment [5], 65.1%; in experiment [6], 67.5%. In addition, the growth in experiment [7] was 82.9%; in experiment [8], 78.6%; in experiment [9], 70.7%; in experiment [10] it was 43.9%; in [11], 84.4%; in experiment [12], 14.3%. Besides, the growth is 59.9% in experiment [13]; 79.3% in [14]; 81.9% in experiment [15]; 76.3% in experiment [16]; 73.3% in [17]; 78.8% in experiment [18]. Further, the growth in [19] was 65.7%; in experiment [20] it was 79.1%.
`O=C(/C=C/c1cn(-c2ccccc2)nc1-c1ccc(Cl)cc1)c1cc2ccccc2oc1=O`: the growth in experiment [1] is 78.3%; in experiment [2] it was 66.1%; in experiment [3], 77.7%; in experiment [4] it was 82.4%; in [5], 54.6%; in experiment [6], 79.6%. Besides, the growth is 71% in experiment [7]; 88.7% in experiment [8]; 46% in experiment [9]; 84.9% in [10]; 63.7% in experiment [11]; 58.4% in [12]. In addition, the growth in experiment [13] is 66%; in experiment [14], 55%; in experiment [15], 95.7%; in [16] it was 90.8%; in [17] it was 48%; in [18], 68.4%. Moreover, the values for the growth in experiment [19] and in experiment [20] were 93.5% and 72.8%, respectively.
`N/C(=N\c1nc2c(Cl)cccc2s1)C(Cl)(Cl)Cl`: the growth in experiment [1] is 93.2%; in experiment [2], 107%; in experiment [3], 0.236% (active); in experiment [4], 40.8%; in [5] it was 24.2%; in [6] it was 64.3%. In addition, the growth in [7] is 89.1%; in [8] it was 30%; in experiment [9] it was 90.9%; in experiment [10], 51.9%; in [11], 3.92% (active); in [12], 91.3%. Moreover, the growth is 104% in experiment [13]; 76.1% in experiment [14]; 55.2% in experiment [15]; 81% in experiment [16]; 20.1% in experiment [17]; 71.1% in experiment [18]. The growth in experiment [19] was 90.7%; in [20], 97.7%.
On to `CC(=O)Oc1ccc(CCN2C(=O)CSC2=S)cc1`, for which the growth in experiment [1] is 101%; in [2], 89.4%; in [3], 99.8%; in experiment [4], 111%; in experiment [5] it was 101%; in [6] it was 53.7%. For the same molecule, the growth is 61.7% in experiment [7]; 106% in [8]; 79.7% in experiment [9]; 115% in experiment [10]; 11% in [11]; 57.2% in [12]. The growth is 83.2% in experiment [13]; 64.4% in experiment [14]; 69.8% in experiment [15]; 92.1% in experiment [16]; 103% in experiment [17]; 85.2% in [18]. Further, the growth was 95.9% in experiment [19] and 85.7% in experiment [20].
As for `COc1ccc(/C=N/Nc2nc(Nc3ccccc3)nc(Nc3ccc(S(N)(=O)=O)cc3)n2)cc1`, the growth in [1] is 70.3%; in experiment [2], 73.2%; in experiment [3], 84.6%; in experiment [4] it was 80.4%; in experiment [5], 55.2%; in experiment [6], 95.7%. Besides, the growth in experiment [7] was 82.5%; in experiment [8] it was 87.1%; in [9], 73.7%; in experiment [10], 76.9%; in [11], 65.3%; in [12] it was 49.4%. Besides, the growth was 81.3% in [13]; 67.2% in [14]; 22.9% in experiment [15]; 90.9% in experiment [16]; 70.4% in [17]; 48% in experiment [18]. The growth in [19] was 96.4%; in experiment [20], 74.9%.
Regarding `O=C(CSc1ccc(-c2nc3ccccc3[nH]2)cn1)N1CCN(c2ccccc2F)CC1`, the growth was 67.3% in experiment [1]; 59.6% in experiment [2]; 101% in experiment [3]; 89.8% in experiment [4]; 88.5% in [5]; 71.9% in experiment [6]. For the same molecule, the growth in experiment [7] was 52.4%; in experiment [8], 81.2%; in experiment [9] it was 95.4%; in experiment [10] it was 79.7%; in [11], 90.7%; in [12], 41.9%. Moreover, the growth is 90.8% in [13]; 100% in experiment [14]; 90.7% in experiment [15]; 87.7% in [16]; 61.4% in experiment [17]; 92.1% in experiment [18]. The results for the growth in experiment [19] and in experiment [20] were 56.2% and 59.8%, respectively.
For `CCNC(=O)Oc1ccc(/C(=C(/C)c2ccc(Cl)cc2)c2ccc(OCCN3CCCC3)cc2)cc1`, the growth in experiment [1] was 87.5%; in experiment [2] it was 95.8%; in experiment [3] it was 93.3%; in experiment [4], 97%; in experiment [5] it was 80.6%; in experiment [6], 83.2%. Also, the growth in experiment [7] is 96.8%; in [8], 73%; in experiment [9], 71.4%; in [10], 88.8%; in [11] it was 102%; in [12] it was 13.5%. In addition, the growth in experiment [13] is 63.6%; in [14] it was 88.5%; in experiment [15] it was 66.9%; in experiment [16], 90.5%; in experiment [17], 96.8%; in experiment [18], 76.4%. Besides, the growth is 81.1% in experiment [19] and 68% in experiment [20].
